Compound activity: PubChem, National Center for Advancing Translational Sciences (NCATS)
TDP-43 rescue: inhibitors of TDP-43 toxicity in yeast | yeast TDP-43 toxicity rescue, BacTiter-Glo growth, 24 h | Potency, µM (highest dose often 46.1 µM), actives largely listed as activators | 0.45% of 45,000 active | AID 1347073; active = well fitted activation curve with a large enough effect; note: 0% is about no effect; nearly all actives have a fitted effect of over 55% in size
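TDP-43-expressing yeast, pregrown in raffinose, seeded at OD600 0.02 in galactose medium with compound for 24 hr at 30 deg C. Growth read by BacTiter-Glo luminescence, so rescue of toxicity appears as activation.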
Numbers without * were called inactive; i = inactive. The entries come from a sample that favours hits as a whole. Potency is the fitted concentration of half-maximal effect.

SMILES | TDP-43 rescue
O=C(COC(=O)COc1ccc(Cl)cc1Br)NC1CC1 | i
CCCCN1CCCCC1(C)C(=O)NCc1cccc(OC)c1 (configuration not stated) | i
Clc1nc2ccccc2nc1-c1ccccc1 | i
O=C(c1ccc(CNS(=O)(=O)c2ccc(Br)cc2)cc1)N1CCCC1 | i
COc1cc2c(cc1OC)CN(C(=O)Nc1ccccc1)CC2 | i
O=C(NCC1CCCCC1)c1cccc([N+](=O)[O-])c1 | i
COc1cccc(C(O)c2ncc(-c3cccc(F)c3)[nH]2)c1 (configuration not stated) | i
Cc1nn(Cc2ccccc2)c2c1C(c1cccc(Cl)c1)C(C#N)=C(N)O2 (configuration not stated) | i
CC(O)(c1ccc(F)c(F)c1)c1nc(-c2ccc(Cl)cc2)cs1 (configuration not stated) | i
COc1cccc(NC(=O)c2cccc(C)c2[N+](=O)[O-])c1 | i
CSc1ccc(CNC(=O)C2CCN(c3nnc(-n4cccc4CNc4ccc(C)cc4)s3)CC2)cc1 | i
CCCc1nnc2c(N(C)S(=O)(=O)c3ccc(C)cc3)nc3ccccc3n12 | i
CCc1nc2ccc(C(=O)N3CCN(C(C)=O)CC3)cn2c1N(CCC(C)C)CCN(C)C | i
Cc1c(/C(O)=C2\C(=O)C(=O)N(CCCN(C)C)C2c2ccco2)cnn1-c1ccccc1 (configuration not stated) | i
COc1cccc(C(O)c2nc(-c3ccccc3C)cs2)c1 (configuration not stated) | 11.2µM*
C#CCOc1c(Br)cc(/C=C2/C(=O)ON=C2C)cc1OC | i
C=CCN(c1ccc(Cl)cc1)S(=O)(=O)c1cccc(C(=O)O)c1 | i
Cc1ccc(NC(=S)c2nc3ccccc3[nH]2)c(C)c1 | 10µM*
CCc1ccc2c(c1)NC(=O)C2(C)Cc1ccc(Cl)cc1 (configuration not stated) | i
O=C(/C=C/c1ccccc1)NCCSCc1ccccc1 | i
CCOC(=O)C1CCN(C(=O)COc2ccc3c(c2)OCO3)CC1 | i
COC(=O)Oc1ccc(/C=C/C(=O)OC(C)C)cc1OC(=O)OC | 14.1µM*
COc1cccc(C(C)(O)c2nc(-c3ccc(OC)nc3)cs2)c1 (configuration not stated) | 17.8µM*
Nc1c(O)ccc2c1C(=O)c1ccccc1C2=O | i
COc1ccc(C2CC(c3cccs3)=NN2C(=O)c2ccc(Br)o2)cc1 (configuration not stated) | i
SMILES | TDP-43 rescue
O=C1CC(N2CCN(c3ccccc3)CC2)C(=O)N1Cc1ccc(Cl)cc1 (configuration not stated) | i
CN(C)C(=O)c1cn(-c2ccccc2)nc1-c1cccc([N+](=O)[O-])c1 | i
COC(=O)c1cc(C(=O)Nc2ccc(Cl)cn2)cc([N+](=O)[O-])c1 | i
C[n+]1cccc2c(Br)ccc([O-])c21 | i
CCNC(=O)C1(C)CCN(C(=O)c2cc(OC)c(OC)c(OC)c2)C1 (configuration not stated) | i
Cc1ccc(S(=O)(=O)NC(=NC2CCCCC2)c2ccccc2)cc1 | i
N/C(=N\OC(=O)CC1CCCCC1)c1ccc([N+](=O)[O-])cc1 | 17.8µM*
COc1ccc(NS(=O)(=O)c2cc(NC(=O)COc3ccccc3)ccc2N2CCOCC2)cc1 | i
CN(C)c1cccc(C(=O)NNC(=O)CSc2ccccc2)c1 | i
O=C(COc1c(F)c(F)c(C(F)(F)F)c(F)c1F)Nc1ccc(N2CCOCC2)c(Cl)c1 | 12.6µM*
CC(=O)c1c(C)[nH]c(C(=O)CSc2nnc(-c3ccco3)o2)c1C | i
NS(=O)(=O)c1ccc(CCNc2nn3c(-c4cccc(OC(F)(F)F)c4)cnc3s2)cc1 | i
Cc1ccccc1S(=O)Cc1ccc(C(=O)N2CCN(c3cccc(C)c3C)CC2)o1 (configuration not stated) | 20µM*
Cc1cc(Cl)ccc1OC(C)C(=O)Nc1ccc([N+](=O)[O-])cn1 (configuration not stated) | 22.4µM*
Cc1ccc(C2CC(c3cccs3)=NN2C(=O)CCl)cc1 (configuration not stated) | 12.6µM*
O=C(NNC(=S)NC(=O)c1ccc(F)cc1)c1cccnc1 | i
N/C(=N\OC(=O)Cc1ccc([N+](=O)[O-])cc1)c1ccc([N+](=O)[O-])cc1 | i
O=C(COC(=O)c1ccccc1Br)NC1CCCC1 | i
COc1ccc(Br)cc1C(=O)Nc1ccc(C(=O)O)cc1 | 4.47µM*
CN(CC1COc2ccccc2O1)C(=O)CSc1nncs1 (configuration not stated) | i
CCCCNC(=O)CSc1nc2ccsc2c(=O)n1CCCC(=O)NCCc1ccc(S(N)(=O)=O)cc1 | i
Cc1ccc(CN(C(=O)COc2ccc(Cl)c(C)c2)C2CCS(=O)(=O)C2)o1 (configuration not stated) | i
COc1ccc(NC(=O)COC(=O)C2C3CC4OC(=O)C2C4C3)cc1 (configuration not stated) | i
Cc1ccc(OC(C)C(=O)Nc2ccc(Cl)cn2)c([N+](=O)[O-])n1 (configuration not stated) | i
O=C(c1cccc(OC2CCN(Cc3ccc(F)cc3Cl)CC2)c1)N1CCCC1 | i
SMILES | TDP-43 rescue
COc1cccc(C(O)c2nc(-c3cccc4cccnc34)cs2)c1 (configuration not stated) | i
O=C(COC(=O)CNC(=O)c1ccccc1)NC1CCCCC1 | i
COc1cc2c(cc1OC)CN(C(=O)Nc1ccccc1Cl)CC2 | 12.6µM*
COc1ccc(C(=O)N/C(=C/c2ccc(Cl)cc2)C(=O)Nc2ccc(C(=O)O)cc2)cc1 | i
CCN(CC)c1nc(Oc2ccc(C(=O)NN)cc2)nc(Oc2ccc(C(=O)NN)cc2)n1 | i
CC(O)(c1ccccc1)c1nc(-c2cccc(C(=O)O)c2)cs1 (configuration not stated) | i
COc1ccc(OC)c(NC(=O)CCCSc2ccccc2)c1 | i
COc1ccc(-c2onc(C)c2-c2ccc(C(=O)OC(C)C)o2)c(O)c1 | 15.8µM*
C=CCn1c(SCC(=O)NCC)nc2sc3c(c2c1=O)CCC3 | i
COc1ccc(CCNC(=O)CCCn2nc(C)c([N+](=O)[O-])c2C)cc1OC | i
COc1cc(NC(=O)c2ccc(-c3c(C)noc3C)c3ccoc23)cc(OC)c1OC | i
COCc1cc(C)n(CC(=O)Nc2ccc(N3CCOCC3)c(Cl)c2)c(=O)c1C#N | i
COc1ccc(NC(=O)C2Cc3c(-c4cccc(C(C)=O)c4)ccnc3O2)cn1 (configuration not stated) | i
Cc1ccccc1OCC(=O)OCn1nnc2ccccc2c1=O | i
O=C(COC(=O)CSc1ccc2ccccc2c1Br)NC1CC1 | 22.4µM*
COc1ccc(Cl)cc1C(=O)OCC(=O)NC1CCCC(C)C1C (configuration not stated) | 17.8µM*
CCN(C(=O)c1cc2c(=O)[nH]c3ccc(C)cc3c2s1)c1ccc(OC)cc1 | i
CCc1nc2ccc(C(=O)NCC3CCCCC3)cn2c1N(CCC(C)C)CCN(C)C | i
CC(=O)c1cc(C#N)c(N(C)Cc2ccccc2)nc1C | i
COc1ccc(C)cc1NC(=O)C/C(C)=N/NC(=O)Cc1cccc2ccccc12 | i
O=C(Nc1cccc(S(=O)(=O)Nc2ccc(Cl)cc2)c1)c1cc2c(s1)CCCC2 | i
CC(C)(C)C(=O)Cn1c(=O)n(CCCCCC(=O)NCc2ccc3c(c2)OCO3)c(=O)c2sccc21 | i
